Reference: PubChem BioAssay (Tox21)
Values joined by “and” are separate entries in the source; they are usually repeats but may differ in a detail not shown here. Identical values can stand only once. Inconclusive results are not listed. Active and inactive are the calls of the source. Unless noted, calls come from the whole dose curve; as a rule, active = well fitted curve in the direction sought with a large enough effect in the repeat runs; inconclusive = weak or mixed curves; inactive = no such curve, though single readings can be large; an effect the other way counts as inactive or inconclusive.

Tests used:
[1] = qHTS assay to identify small molecule agonists of H2AX (AID 1224845; active = well fitted activation curve with a large enough effect in the signal ratio in the repeat runs, not every such curve was filed as active; the % refers to the signal ratio)
Summary of the method: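 Wild-type CHO-K1 cells plated overnight, then exposed 3 hr at 37C to compounds at 15 concentrations (0.76% DMSO). Lysed, then HTRF anti-pH2AX(S139)-cryptate/anti-H2AX-d2 detection after 24 hr at room temperature; emissions 665 and 620 nm.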

[2] = qHTS assay to identify small molecule agonists of H2AX - cell viability counter screen (AID 1224847; calls by dose curve; note: nearly all actives have a fitted effect of over 30% in size; note: potency is the fitted concentration of half-maximal effect)
Summary of the method: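 Viability of CHO-K1 (wild type) cells after 3 hr compound exposure was measured by CellTiter-Glo luminescence.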

[3] = qHTS assay to identify small molecule antagonists of the estrogen related receptor (ERR) signaling pathway from Tox21 library (AID 1224848); note: nearly all actives have a fitted effect of over 50% in size; note: potency is the fitted concentration of half-maximal effect
Summary of the method: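 First, 2,000 ERR cells per well were plated and held 6 h at 37 C/5% CO2. Next, compounds in DMSO were pinned in and left 18 h at 37 C. Finally, ONE-Glo was added and luminescence read after 30 min at room temperature.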

[4] = qHTS assay to identify small molecule agonists of the estrogen related receptor (ERR) signaling pathway from Tox21 library (AID 1224849; calls by dose curve; note: nearly all actives have a fitted effect of over 15% in size); conditions: ERR reporter cell line, ONE-Glo luciferase, 18 h
Summary of the method: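 Luminescence readout (ONE-Glo, 30 min RT) after 18 h compound exposure at 37 C of NTP-supplied ERR reporter cells; cells were plated 6 h before compound addition by pin tool.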

[5] = qHTS RealTime-Glo MT Cell Viability Assay in HepG2 cells - 24 hour (AID 1224867); note: nearly all actives have a fitted effect of over 50% in size; note: potency is the fitted concentration of half-maximal effect
Summary of the method: (§1)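 Cell number in HepG2 cultures estimated from NanoLuc luminescence generated by metabolic reduction of a prosubstrate by living cells. The homogeneous, nonlytic format allowed repeated reads at 0, 8, 16, 24, 32 and 40 h of compound exposure.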

[6] = qHTS RealTime-Glo MT Cell Viability Assay in HEK293 cells - 32 hour (AID 1224868); note: nearly all actives have a fitted effect of over 50% in size; note: potency is the fitted concentration of half-maximal effect
Summary of the method: (§2)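 Homogeneous bioluminescent viability format in HEK293 cells (600 cells/well). Following 5 h at 37 C/5% CO2, 23 nL compound was pintooled; the signal was measured repeatedly during 40 h incubation.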

[7] = A CellTox Green Cytotoxicity Assay to monitor cytotoxicity in HEK293 cells - 0 hour (AID 1224869); note: nearly all actives have a fitted effect of over 50% in size
Summary of the method: (§3)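 Read-out: fluorescence of a cell-impermeant cyanine dye staining DNA of dead cells, proportional to cytotoxicity. HEK293, 600 cells/well with reagent, compound (23 nL DMSO) added after 5 h; reads at 0, 8, 16, 24, 32, 40 h.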

[8] = qHTS RealTime-Glo MT Cell Viability Assay in HepG2 cells - 40 hour (AID 1224870); note: nearly all actives have a fitted effect of over 50% in size; note: potency is the fitted concentration of half-maximal effect
Summary of the method: (§4)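 HepG2 cells mixed with RealTime-Glo MT reagents (NanoLuc plus cell-permeant prosubstrate) were seeded at 600 cells/well, incubated 5 h at 37 C/5% CO2, then pinned with compounds in DMSO; nonlytic luminescence tracked viability during 40 h treatment.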

[9] = A CellTox Green Cytotoxicity Assay to monitor cytotoxicity in HEK293 cells - 40 hour (AID 1224871); note: nearly all actives have a fitted effect of over 45% in size; note: potency is the fitted concentration of half-maximal effect
Summary of the method: as §3

[10] = qHTS RealTime-Glo MT Cell Viability Assay in HEK293 cells - 16 hour (AID 1224872); note: nearly all actives have a fitted effect of over 50% in size; note: potency is the fitted concentration of half-maximal effect
Summary of the method: as §2

[11] = qHTS RealTime-Glo MT Cell Viability Assay in HepG2 cells - 8 hour (AID 1224873); note: nearly all actives have a fitted effect of over 55% in size; note: potency is the fitted concentration of half-maximal effect
Summary of the method: as §4

[12] = qHTS RealTime-Glo MT Cell Viability Assay in HEK293 cells - 40 hour (AID 1224874); conditions: RealTime-Glo luminescence; max response: hits give low values; note: nearly all actives have a fitted effect of over 50% in size; note: potency is the fitted concentration of half-maximal effect
Summary of the method: (§5)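 Luminescence readout at each listed time point; HEK293, 600 cells/well, RealTime-Glo MT reagent added with cells; compounds pinned (23 nL in DMSO) after 5 h at 37 C; continuous culture at 37 C.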

[13] = A CellTox Green Cytotoxicity Assay to monitor cytotoxicity in HEK293 cells - 24 hour (AID 1224875); note: nearly all actives have a fitted effect of over 45% in size; note: potency is the fitted concentration of half-maximal effect
Summary of the method: as §3

[14] = A CellTox Green Cytotoxicity Assay to monitor cytotoxicity in HepG2 cells - 16 hour (AID 1224876); note: nearly all actives have a fitted effect of over 45% in size
Summary of the method: (§6)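 HepG2, 600 cells/well premixed w/ CellTox Green; 5 h settle, 37 C/5% CO2; pintool cpd add (DMSO); 37 C, 40 h; fluorescence read at 0, 8, 16, 24, 32, 40 h.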

[15] = A CellTox Green Cytotoxicity Assay to monitor cytotoxicity in HepG2 cells - 24 hour (AID 1224878); note: nearly all actives have a fitted effect of over 45% in size; note: potency is the fitted concentration of half-maximal effect
Summary of the method: as §6

[16] = qHTS RealTime-Glo MT Cell Viability Assay in HEK293 cells - 0 hour (AID 1224880)
Summary of the method: as §5

[17] = qHTS assay to identify small molecule agonists of the hypoxia (HIF-1) signaling pathway (AID 1224846; active = well fitted activation curve with a large enough effect in the signal ratio in the repeat runs, not every such curve was filed as active; the % refers to the signal ratio)
Summary of the method: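 Beta-lactamase FRET read-out (CCF4-AM substrate) from ME-180 cells carrying an HRE-driven bla reporter, after 17 hrs compound exposure at 37C/5% CO2. Cells were seeded at 2,000 per well in 0.5% dialyzed FBS medium and preincubated 5 hrs.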

[18] = qHTS RealTime-Glo MT Cell Viability Assay in HepG2 cells - 32 hour (AID 1224877); note: nearly all actives have a fitted effect of over 55% in size
Summary of the method: as §1

[19] = A CellTox Green Cytotoxicity Assay to monitor cytotoxicity in HepG2 cells - 40 hour (AID 1224879); note: nearly all actives have a fitted effect of over 40% in size; note: potency is the fitted concentration of half-maximal effect
Summary of the method: as §6
% is set by controls: 0 for no effect and ±100 for the full control effect.

Cc1cccc(C)c1NC1=NCCCS1
inactive: Potency [1] | Potency [2] | Potency [3] | activity change, positive = activation ([4]; at 42.5 µM (top of the series)) 4.81% | Potency [5] | Potency [6] | Potency [7] | Potency [8] | Potency [9] | Potency [10] | Potency [11] | max response [12] 0.136% | Potency [13] | Potency [14] | Potency [15] | outcome [16]

CC(C)c1ccc(OP(=O)(Oc2ccc(C(C)C)cc2)Oc2ccc(C(C)C)cc2)cc1
inactive: Potency [1] | outcome [17] | Potency [2] | Potency [5] | Potency [7] | Potency [8] | Potency [9] | Potency [11] | max response [12] -29.6% | Potency [13] | Potency [14] | Potency [18] | Potency [15] | Potency [19] | outcome [16]

CCC1(C2=NCCN2)Cc2ccccc2O1 (configuration not stated)
inactive: Potency [1] | Potency [2] | Potency [3] | activity change, positive = activation ([4]; at 42.5 µM (top of the series)) 5.71% | Potency [5] | Potency [6] | Potency [7] | Potency [8] | Potency [9] | Potency [10] | Potency [11] | max response [12] 7.14% | Potency [13] | Potency [14] | Potency [18] | Potency [15] | Potency [19] | outcome [16]

C#C[C@]1(O)CC[C@H]2[C@@H]3CCC4=CC(=O)CCC4=C3C=C[C@@]21CC
active: Potency [2] 34.8 µM
inactive: outcome [17] | Potency [7] | Potency [8] | Potency [9] | Potency [11] | Potency [13] | Potency [14] | Potency [15] | Potency [19] | outcome [16]

Cc1ncc(C[n+]2csc(CCO)c2C)c(N)n1
inactive: Potency [1] | Potency [2] | Potency [5] | Potency [6] | Potency [7] | Potency [8] | Potency [9] | Potency [10] | Potency [11] | max response [12] -4.98% | Potency [13] | Potency [14] | Potency [18] | Potency [15] | outcome [16]

CC(C)(C)c1ccc(CCOc2ncnc3ccccc23)cc1
inactive: Potency [1] | outcome [17] | Potency [2] | Potency [5] | Potency [6] | Potency [7] | Potency [8] | Potency [9] | Potency [10] | Potency [11] | max response [12] 3.46% | Potency [13] | Potency [14] | outcome [16]

Oc1cccc(Cl)c1
inactive: Potency [1] | outcome [17] | Potency [2] | Potency [3] | activity change, positive = activation ([4]; at 92.4 µM (top of the series)) 1.9% | Potency [5] | Potency [6] | Potency [8] | Potency [9] | Potency [11] | max response [12] 0.464% | Potency [13] | Potency [14] | Potency [18] | Potency [15] | Potency [19] | outcome [16]

CN(C)c1ccc(N=O)cc1
active: activity change, positive = activation ([4]; at 92.4 µM (top of the series)) -55.7% and -48.2% | Potency [5] 55.1 µM and 38.9 µM | Potency [6] 15.5 µM and 21.9 µM | Potency [8] 34.7 µM | Potency [9] 11 µM and 19.5 µM | Potency [10] 15.5 µM and 21.9 µM | Potency [11] 49.1 µM and 24.5 µM | Potency [12] 13.8 µM and 19.5 µM | Potency [13] 13.8 µM and 19.5 µM | Potency [15] 49.1 µM | Potency [19] 34.8 µM and 12.3 µM
inactive: Potency [3]

C=CCOC(=O)C(C)(C)OC(=O)c1cc(-n2c(=O)cc(C(F)(F)F)n(C)c2=O)ccc1Cl
active: Potency [3] 26.8 µM | Potency [12] 21.5 µM
inactive: Potency [1] | outcome [17] | Potency [2] | activity change, positive = activation ([4]; at 92.4 µM (top of the series)) -42.4% | Potency [5] | Potency [7] | Potency [8] | Potency [9] | Potency [11] | Potency [13] | Potency [14] | Potency [15] | Potency [19]

CC(C)C1(C)N=C(c2ncccc2C(=O)O)NC1=O (configuration not stated)
inactive: Potency [1] | outcome [17] | Potency [2] | Potency [5] | Potency [6] | Potency [7] | Potency [8] | Potency [9] | Potency [10] | Potency [11] | max response [12] 1.4% | Potency [13] | Potency [14] | Potency [15] | Potency [19] | outcome [16]

Cc1nnc(-c2ccccc2)c(=O)n1N
inactive: Potency [1] | outcome [17] | Potency [2] | Potency [5] | Potency [6] | Potency [7] | Potency [8] | Potency [9] | Potency [10] | Potency [11] | max response [12] -13.2% | Potency [13] | Potency [14] | Potency [15] | Potency [19] | outcome [16]

c1ccc2sc(SNC3CCCCC3)nc2c1
inactive: Potency [1] | outcome [17] | Potency [2] | Potency [5] | Potency [6] | Potency [8] | Potency [9] | Potency [10] | Potency [11] | max response [12] -0.932% and 2.76% | Potency [13] | Potency [14] | Potency [18] | Potency [15] | Potency [19] | outcome [16]

COC1=CC(=O)O[C@@H](/C=C/c2ccc3c(c2)OCO3)C1
active: Potency [3] 20.8 µM
inactive: Potency [1] | outcome [17] | Potency [2] | activity change, positive = activation ([4]; at 92.4 µM (top of the series)) -47.8% | Potency [5] | Potency [6] | Potency [7] | Potency [8] | Potency [9] | Potency [10] | Potency [11] | Potency [13] | Potency [14] | Potency [18] | Potency [15] | outcome [16]

CCCCC1C(=O)NC(=O)N(C2CCCCC2)C1=O (configuration not stated)
inactive: Potency [1] | outcome [17] | Potency [2] | Potency [6] | Potency [7] | Potency [8] | Potency [9] | Potency [10] | Potency [11] | max response [12] -0.655% | Potency [13] | Potency [14] | Potency [18] | Potency [15] | outcome [16]

CCOC(=O)c1cn2nc(OP(=S)(OCC)OCC)cc2nc1C
inactive: Potency [1] | activity change, positive = activation ([4]; at 92.4 µM (top of the series)) -40.1% | Potency [5] | Potency [7] | Potency [8] | Potency [9] | Potency [13] | Potency [14] | Potency [18] | Potency [15] | Potency [19] | outcome [16]
active: Potency [3] 34.4 µM | Potency [6] 13.8 µM | Potency [10] 17.4 µM | Potency [12] 15.5 µM

CNC(=O)Oc1cccc(N=CN(C)C)c1
inactive: Potency [1] | outcome [17] | Potency [2] | Potency [5] | Potency [6] | Potency [8] | Potency [9] | Potency [10] | Potency [11] | max response [12] 7.04% | Potency [13] | Potency [14] | Potency [18] | Potency [15] | Potency [19] | outcome [16]

COCc1cnc(C2=NC(C)(C(C)C)C(=O)N2)c(C(=O)O)c1 (configuration not stated)
inactive: Potency [1] | outcome [17] | Potency [5] | Potency [6] | Potency [7] | Potency [8] | Potency [9] | Potency [10] | Potency [11] | max response [12] 9.64% | Potency [13] | Potency [14] | Potency [15] | Potency [19] | outcome [16]

CCCC[N+](CCCC)(CCCC)CCCC
inactive: Potency [1] | outcome [17] | Potency [2] | Potency [3] | activity change, positive = activation ([4]; at 92.4 µM (top of the series)) -11.1% | Potency [5] | Potency [7] | Potency [8] | Potency [9] | Potency [11] | Potency [13] | Potency [14] | Potency [18] | Potency [15] | Potency [19] | outcome [16]

Cc1cnc(C2=NC(C)(C(C)C)C(=O)N2)c(C(=O)O)c1 (configuration not stated)
inactive: Potency [1] | outcome [17] | Potency [2] | Potency [5] | Potency [6] | Potency [7] | Potency [8] | Potency [9] | Potency [10] | Potency [11] | max response [12] 12.6% | Potency [13] | Potency [14] | Potency [18] | Potency [15] | outcome [16]
